hgDAF12 agonist: hgDAF-12 agonism, primary luciferase screen; AID 687014; activation, % at 6.8 µM; HEK293 GAL4-hgDAF12 UAS-luciferase reporter, agonist luminescence; normalized to butyrate control; 370,000 tested, 1.8% active;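 active means activation above a cutoff set at the mean of all screened compounds plus 3 SD, cut at about 10% in these data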;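 further: 0% = DMSO wells and 100% = sodium butyrate wells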
DAX1 inh-1: inhibits human nuclear receptor DAX1; 340,000 tested, 0.99% active; P51843; inhibition, % at 6.75 µM; HEK293 Gal4-DAX1 luciferase reporter, luminescence;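 active means inhibition above the mean over all tested compounds plus 3 SD, cut at about 4.2% in these data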;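 further: 0% = DAX1-transfected cells with DMSO and 100% = empty-vector control cells with DMSO; inhibition shows as a rise in luminescence from relieved DAX1 repression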
Target sequence (P51843 207-470 limits assumed): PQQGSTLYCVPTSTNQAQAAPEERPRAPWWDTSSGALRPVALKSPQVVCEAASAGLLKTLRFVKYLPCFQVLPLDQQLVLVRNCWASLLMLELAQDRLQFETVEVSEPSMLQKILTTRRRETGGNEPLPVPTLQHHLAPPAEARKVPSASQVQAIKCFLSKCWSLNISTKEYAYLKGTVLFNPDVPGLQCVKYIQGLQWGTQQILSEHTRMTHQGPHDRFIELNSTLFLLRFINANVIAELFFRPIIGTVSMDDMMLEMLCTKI
hcDAF-12 act: activators of H. contortus DAF-12 nuclear receptor; HEK293 hcDAF-12 lit1-tk-luc reporter, luminescence; 0% DMSO, 100% Δ7-dafachronic acid; activation, % at 6.8 µM; AID 652067; 370,000 tested, 1.4% active;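 active means activation above the mean of all tested compounds plus 3 SD, cut at about 5.5% in these data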;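 further: 100% = response to 3 µM Δ7-dafachronic acid high control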
ssDAF12 agonist: activates DAF-12 receptor from parasite S. stercoralis; 370,000 tested, 1% active; activation, % at 6.8 µM; HEK293 ssDAF-12/GRIP1 lit1-tk-luc reporter, luminescence; % of 3 µM dafachronic acid response;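 active means activation above the mean over all tested compounds plus 3 SD, cut at about 0.9% in these data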;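 further: 0% = DMSO-only wells and 100% = 3 µM delta7-dafachronic acid wells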
DAX1 inh-2: DAX1 (NR0B1) inhibition, primary screen. inhibition, % at 6.8 µM. HEK293T StAR-luciferase reporter, SF-1/DAX-1 repression relief. AID 652010. 370,000 tested, 1.1% active;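 active means inhibition above the mean over all tested compounds plus 3 SD, cut at about 3.6% in these data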;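 further: 0% = DAX-1 cells with DMSO and 100% = cells lacking DAX-1 with DMSO; higher inhibition means more luminescence from relief of DAX-1 repression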
* = called active by the depositor; / = no result shown. This is a sample that favours compounds with a hit; in the whole collection about 4.1% have one here.

SMILES	hgDAF12 agonist	DAX1 inh-1	hcDAF-12 act	ssDAF12 agonist	DAX1 inh-2
COc1ccc(-c2nc(-c3ccc(Br)o3)no2)cc1OC	5	1	4	-1	1
Clc1ccc([C@H]2OC[C@@]3(CNCc4ccccn4)CS[C@H](c4ccc(Cl)cc4)N23)cc1	1	/	1	-1	1
Nc1ccc2nc(-c3ccc(-c4nc5ccc(N)cc5[nH]4)cc3)[nH]c2c1	-2	/	-1	-2	0
CCCCNS(=O)(=O)CC1NCc2cc(F)ccc21 (centres undefined)	-2	/	-1	-2	1
O=C(Cn1c(=O)[nH]c2ccsc2c1=O)NC1CCCCCC1	3	7.3*	0	-2	1
COC(=O)C1CN(Cc2ccc(C)cc2)CCS(=O)(=O)N1Cc1cn(Cc2ccc(C)cc2)nn1 (centres undefined)	0	/	-2	-2	0
CC(=O)Oc1ccc(C(=O)Nc2ccccc2C(=O)Nc2cccc(C(=O)O)c2)cc1	1	5.4*	-1	-1	0
CNc1ccc(-c2cccc(CO)c2)cn1	11*	/	3	-1	1
O=c1[nH]c2c(=O)[nH]cnc2nc1-c1ccccc1	0	-1	0	-1	0
CSc1ccccc1-c1nnc(-c2ccc(Cl)cc2Cl)o1	1	1	-1	-1	0
CCOC(=O)C(=O)c1csc(NC(=O)CCSc2ccc(C)cc2)n1	-4	4.4*	-2	-2	0
O=C(N/N=C/c1sc(=O)[nH]c1-[n+]1ccccc1)c1ccccc1[O-]	1	-1	1	-1	1
COc1ccc2c(c1)O/C(=C\c1sccc1C)C2=O	11*	0	2	-1	0
O=C(Cn1nnc2ccccc2c1=O)N[C@@H](Cc1c[nH]c2ccccc12)C(=O)O	-1	2	3	1.0*	1
COC(=O)[C@]12C[C@H](CC(=O)NCc3ccc(OC)c(OC)c3)C(=O)N(Cc3ccco3)C1=C[C@H](C(C)(C)C)O[C@@H]2C	0	/	-1	-1	0
NC(=O)c1ccc(Oc2ccc(C(N)=O)cc2)cc1	-1	5.2*	-2	-1	0
c1ccc(-c2cn3nc(-c4ccccc4)sc3n2)cc1	/	5.6*	/	/	/
CCOc1ccc(NC(=O)C(CC(=O)O)Cc2ccccc2)cc1 (centres undefined)	1	0	-1	-1	0
Cc1ccc2nc(SCC(=O)Nc3ccc4[nH]c(=O)[nH]c4c3)[nH]c2c1	2	0	3	1.0*	3
O=C1CCN(Cc2ccccc2)CCN1CCSc1ccccc1	7	1	4	0	1
O=C(NC1CCCCC1)C(c1cccnc1)N(C(=O)c1ccc(Cl)nc1)C1CCCCC1 (centres undefined)	1	1	-1	1.7*	-1
C/C(CC(=O)Nc1ccc(C)c(Cl)c1)=N\NC(=O)Cc1ccccc1	1	-1	-2	-1	0
O=C(c1ccc(CS(=O)(=O)c2ccccc2)o1)N1CCOCC1	4	5.6*	-1	0	1
O=C1CCCCN1CCC(=O)N1CCCC(N2CCN(c3ccccc3)CC2)C1 (centres undefined)	1	0	-1	-1	0
CC1CCCCC1NC(=O)c1cc(Cl)nc2ccccc12 (centres undefined)	5	2	3	1.4*	2
SMILES	hgDAF12 agonist	DAX1 inh-1	hcDAF-12 act	ssDAF12 agonist	DAX1 inh-2
Cc1ccc(-n2nnnc2SCC(=O)Nc2sccc2C#N)cc1	2	-2	3	0	0
Cc1ccc(-c2nc3ccccc3o2)cc1NC(=S)NC(=O)c1cccs1	11*	2	1	0	0
Cc1cccc2c1-c1sc(C(=O)Nc3cccnc3)cc1CO2	3	0	2	0	-1
c1ccc(OCCSc2nc3ccccc3[nH]2)cc1	1	4.7*	-1	-1	0
Cc1cccc(C)c1NC(=O)Cn1nnc(-c2ccncc2)n1	1	/	-2	-2	0
COc1ccc(C(=O)COC(=O)c2n[nH]c3ccccc23)c(OC)c1	12*	2	4	0	4.2*
O=C(C=Cc1ccccc1)c1cccs1	-1	0	-2	-1	-2
O=C(Nc1nc2cc3c(cc2s1)OCO3)c1ccc(N2C(=O)CCC2=O)cc1	1	1	0	1.4*	0
CCOc1ccccc1NC(=O)COC(=O)c1cc[n+]([O-])cc1	-2	5.4*	-1	0	0
O=C(Nc1ccccc1)Nc1ccccc1	12*	3	1	-1	3
COc1ccccc1-c1nnc(SCC#CCOC(=O)c2ccc(F)cc2)o1	3	/	0	-1	/
Cn1c(=O)c(C(=O)Nc2ccccc2S(N)(=O)=O)c(O)c2ccccc21	7	4	3	0	1
CC1=C(c2ccccc2)C(=O)C(C)(C)CC1=O	-2	/	1	-1	0
CCN(CC)C(=O)CC[C@@H]1CC[C@]2(CCCN(C(=O)c3ccco3)C2)O1	-2	/	-1	0	0
O=P(CCCCCCCCCP(=O)(c1ccccc1)c1ccccc1)(c1ccccc1)c1ccccc1	-4	-2	-3	-2	-2
COc1cc2c(cc1NC(=O)CSc1nnc(-c3cccnc3)n1-c1ccc(Br)cc1)oc1ccccc12	3	/	0	-1	0
COC(=O)C1=C(C)N(C)C(=NCc2ccc(OC)cc2)NC1c1ccc(C(F)(F)F)cc1 (centres undefined)	0	/	0	-1	0
O=C(CSc1nc2ccsc2c(=O)n1CC1CCC(C(=O)O)CC1)c1ccc(F)cc1 (centres undefined)	11*	1	-1	-2	-1
Cc1ccc(C(=O)Nc2ccc(Cl)cn2)cc1	12*	-2	3	0	2
O=C(CCc1nnc(C2CCCCC2)o1)NCc1ccc(F)c(F)c1	-1	5.6*	0	-1	0
CN(CCc1ccccn1)C(=O)c1cccnc1Oc1ccccc1	0	6.4*	1	-1	0
Cc1cccc(NC(=O)c2cc(-c3cc(C)c(C)cc3O)n[nH]2)c1	7	2	3	0	2
COC(=O)C1=C(C)N(C)C(=NCc2ccc(OC)cc2)NC1c1ccc(F)cc1 (centres undefined)	1	/	-1	-1	-2
